Measured values reported in PMC10668032, “Altered binding affinity of SIX1-Q177R correlates with enhanced WNT5A and WNT pathway effector expression in Wilms tumor”.
The full ranking holds about 33,000 sequences; the median of “e-score” is about -0.053, and the highest 2% start at about 0.38. Shown is part of a subset that was picked to be rich in the highest values.

Target: T1, SIX1 homeodomain (reference allele) (human, UniProt Q15475 108-198)
T1 sequence: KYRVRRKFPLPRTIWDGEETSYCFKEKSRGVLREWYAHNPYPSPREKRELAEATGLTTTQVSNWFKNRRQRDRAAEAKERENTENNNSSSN
Experiment: universal protein binding microarray; Universal all-10-mer PBM (8x60K, AMADID 030236), 300 nM GST-tagged protein, Alexa Fluor 488 anti-GST; buffer, salt, pH and temperature not stated (as in Berger); high values mean tight binding
Settings: protein: ivt; tags: N-terminal GST; dsDNA, one strand shown
Method in brief: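 Duplicate protein binding microarrays (universal 'all 10-mer', 8×60K format) were incubated with GST-tagged homeodomains at 300 nM final concentration. Binding was quantified as 8-mer E-scores with the Universal PBM Analysis Suite.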

Sequence	binding signal [E-score]
TATATGGA	0.207 ± 0.0193
CTATACCA	0.245 ± 0.018
ATCCAGCA	0.198 ± 0.0454
CCTGATAC	0.4721 ± 0.0017
CGGATTAC	0.299 ± 0.00435
AAGATGAT	0.156 ± 0.09
ATGGGGTA	0.163 ± 0.0446
AATCCGGA	0.276 ± 0.0325
ATTATATA	0.254 ± 0.0255
CACTGAGA	0.188 ± 0.00306
ATACTTTC	0.16 ± 0.145
AGGATCTG	0.244 ± 0.0478
ACGTATAT	0.271 ± 0.065
AATACTCT	0.257 ± 0.089
GGATAAAA	0.166 ± 0.106
TCAGATGA	0.3071 ± 0.00299
AAGCCGAT	0.211 ± 0.0118
CCGAATCC	0.163 ± 0.0406
CGTATACG	0.317 ± 0.065
ATACCAAC	0.367 ± 0.0126
ATATAATA	0.322 ± 0.053
ATCACTGA	0.243 ± 0.0373
GCGATCCC	0.395 ± 0.0154
ATCGCACG	0.2071 ± 0.000375
GAAGATAC	0.354 ± 0.0356

Sequence	binding signal [E-score]
ACATATAT	0.252 ± 0.0998
CAGGATCG	0.297 ± 0.0493
ATACAGCC	0.225 ± 0.1
CAGTGTAG	0.161 ± 0.0252
AGGGGATC	0.426 ± 0.0173
ATCCGCCC	0.373 ± 0.0127
CGATCCGA	0.396 ± 0.0357
GGTGTTTA	0.203 ± 0.0284
CGGACACC	0.3658 ± 0.00136
CCTATCCG	0.316 ± 0.0172
CACCGATA	0.374 ± 0.0197
ACCTTATA	0.17 ± 0.0678
GATAATGA	0.174 ± 0.0154
ATATCCAG	0.373 ± 0.0215
ATACGCTC	0.245 ± 0.0572
ATACACTG	0.338 ± 0.00871
AAACGTAT	0.262 ± 0.0965
GATCCGGA	0.405 ± 0.0443
ATCCGGTA	0.318 ± 0.0245
ATATCCTC	0.426 ± 0.02
ATATCGGA	0.427 ± 0.0311
GTATCAAA	0.452 ± 0.0436
ATACCAGC	0.3035 ± 0.00134
AGATACTA	0.316 ± 0.0687
CAGAGATA	0.27 ± 0.0194

Sequence	binding signal [E-score]
GATATAGA	0.318 ± 0.034
ACCGTATA	0.278 ± 0.0281
ACACCGCG	0.283 ± 0.0738
TATCCGAA	0.334 ± 0.0355
CATCTATA	0.251 ± 0.034
CAGGTGTA	0.272 ± 0.00711
ATCGTCAT	0.22 ± 0.00839
CATTGCGG	0.222 ± 0.028
GCTATCCA	0.204 ± 0.0406
AAAGATAC	0.365 ± 0.0561
ATCGCCTG	0.206 ± 0.0204
AGCTATAT	0.2 ± 0.0474
ACCGTATC	0.449 ± 0.00906
GAAGGATC	0.39 ± 0.012
CGATACCG	0.45 ± 0.0109
AATATCCG	0.317 ± 0.0622
AACCCATA	0.263 ± 0.0634
ATAGCCAA	0.218 ± 0.0447
TCGTATCA	0.45 ± 0.0228
AGGGGGAT	0.376 ± 0.0175
CATGGATA	0.3 ± 0.00508
GGTATTCA	0.3 ± 0.0073
ACCGATCG	0.272 ± 0.0437
CGCGATAG	0.199 ± 0.0163
CCTATCTC	0.227 ± 0.035

Sequence	binding signal [E-score]
CCCCGATA	0.347 ± 0.00347
ATCACGTC	0.189 ± 0.0151
CTAAGATA	0.241 ± 0.105
ATACCAAG	0.285 ± 0.0262
CATAGATA	0.259 ± 0.0781
ATCACTAC	0.287 ± 0.0143
GACACTCC	0.258 ± 0.0239
CGATCCCC	0.437 ± 0.041
CAATACGG	0.178 ± 0.00369
CGTGTCAC	0.1957 ± 0.000728
ATCCCAGG	0.246 ± 0.0889
AAACCCAT	0.169 ± 0.00646
TAATAATA	0.225 ± 0.0789
ATGTATTA	0.241 ± 0.0485
ACTGGTAT	0.386 ± 0.034
CCCGCGAG	0.206 ± 0.0166
GCATGATA	0.4269 ± 0.00375
CGATCAGA	0.192 ± 0.0121
ATACTTGG	0.199 ± 0.00946
ACCTGATC	0.31 ± 0.0291
CGATCACA	0.273 ± 0.0408
CCCGTCTC	0.205 ± 0.0534
CCATGATC	0.293 ± 0.0102
CACTGATA	0.404 ± 0.0311
AGTTGTAT	0.215 ± 0.0407

Sequence	binding signal [E-score]
ATGTATCA	0.448 ± 0.011
GTGGACAC	0.182 ± 0.0385
ATACCCAC	0.392
GGATCGGA	0.38 ± 0.0357
CATACCTA	0.174 ± 0.0329
GTATATGA	0.225 ± 0.0139
GGTAATAC	0.297 ± 0.025
CACGGATC	0.405 ± 0.0341
GATATTAA	0.31 ± 0.0894
ATCTACTG	0.22 ± 0.0235
CATCCGGC	0.226 ± 0.0528
TACCCCAA	0.174 ± 0.0539
ATTGGGGG	0.152 ± 0.0367
AATACTAC	0.181 ± 0.00602
ATATCCAT	0.389 ± 0.0181
CGGTAATA	0.23 ± 0.0198
CCGATAGG	0.348 ± 0.0522
CATTAATA	0.154 ± 0.0188
GTATAGAA	0.215 ± 0.0496
CAGATACG	0.334 ± 0.0281
CGGATGCC	0.214 ± 0.0396
CGATCGAG	0.21 ± 0.0298
CGGTTTCA	0.152 ± 0.0123
GATCGTAA	0.216 ± 0.0203
CCCATATA	0.309 ± 0.0133

Sequence	binding signal [E-score]
CTATACTA	0.168 ± 0.0897
AGTGGGAT	0.333 ± 0.0228
AAAATATC	0.154 ± 0.121
ATCCATTA	0.244 ± 0.00287
ATCGGATA	0.423 ± 0.00904
GGAGATCA	0.386 ± 0.0139
GGGGATAA	0.311 ± 0.0718
AGTGTCAA	0.168 ± 0.0652
CAGATAAC	0.191 ± 0.0157
CGTCTCAG	0.161 ± 0.0511
CGGTATAG	0.216 ± 0.0268
ACACCGTA	0.344 ± 0.0258
TACATCCA	0.156 ± 0.0562
GATCCGAC	0.389 ± 0.0403
CTGATCAC	0.204 ± 0.0353
TAGGATAA	0.21 ± 0.0705
AGGATACC	0.457 ± 0.00534
AATGATAC	0.467 ± 0.0253
CCTATATC	0.352 ± 0.0286
GTATTGAA	0.213 ± 0.0401
CTGGTATA	0.255 ± 0.0119
CATAGATC	0.249
TGGATCCA	0.295 ± 0.0443
GATCGCGC	0.197 ± 0.0401
CATCGAAG	0.178 ± 0.0656

Sequence	binding signal [E-score]
CATCCACG	0.183 ± 0.0475
CGACACCC	0.439 ± 0.0379
CTCAGATC	0.27 ± 0.00864
TATCACCA	0.42 ± 0.031
ATCAAGGG	0.258 ± 0.0527
CGCGGATA	0.3882 ± 0.00207
GGGTTAGA	0.16 ± 0.0278
ACACCTAG	0.231 ± 0.0166
AGGAATAC	0.2106 ± 0.00182
AACCATAT	0.303 ± 0.013
GCTATCTA	0.169 ± 0.00501
ATCGCGCG	0.213 ± 0.0714
AAATGATC	0.321 ± 0.107
CAAATATC	0.21 ± 0.0519
ACCGGATA	0.364 ± 0.00187
CCCAGATC	0.38 ± 0.0205
ATATAAGG	0.189 ± 0.0368
AGTCGATA	0.257 ± 0.0323
ATCGTCTC	0.304 ± 0.0389
GAAGACAC	0.21 ± 0.0292
GCTATCAC	0.357 ± 0.0605
CTACAGTA	0.152 ± 0.00721
